# Source: ChEMBL document CHEMBL3988442, “University of Dundee, Small-Polar-MMV Screening Library” (2021)
# Screen size: about 69,000 compounds; about 1,000 (1.4%) showed an effect of 50% or more. The sample holds strong results, similar compounds and a random draw of the others, so the mix is not that of the screen.
# System: Leishmania donovani
# Assay: Leishmania intramacrophage assay
# Format: functional, organism-based
# Parameters: scale not given: in the data most compounds retested in dose-response had high values
smiles,measurement,setting,value
CCN(CC1CCOC1)C(=O)Nc1ccc(N2CCCC2)nc1 (stereo unspecified),Percent Effect,"30 µM, 30.03 µM",21.14%
COCCN(Cc1cnn(C)c1)C(=O)C1CCCN(C2CCOCC2)C1 (stereo unspecified),Percent Effect,"30.3 µM, […]",2.022%
CC(C)c1nnc2n1CCN(C(=O)CN1Cc3ccccc3C1=O)C2,Percent Effect,"30 µM, 30.03 µM",-6.489%
CC(C)CNC(=O)c1ccc(NC(=O)NC(C)C)cc1Cl,Percent Effect,"30.3 µM, […]",-0.4257%
COc1cccc(NC(=O)CNc2ccc(C(=O)N(C)C)c(Cl)c2)c1,Percent Effect,"30.3 µM, […]",28.32%
CC(CC(=O)Nc1ccc(C(=O)N(C)C)c(Cl)c1)n1cccc1 (stereo unspecified),Percent Effect,"30.3 µM, […]",51.53%
CCCN1CCCCC1C(=O)Nc1ccc(-c2nnc[nH]2)cc1 (stereo unspecified),Percent Effect,"30.3 µM, […]",6.317%
CC(C)N(CC(=O)Nc1ccc(Br)cc1Cl)Cc1cccnc1,Percent Effect,"30.3 µM, […]",0.9398%
Cc1ccnc(CNC(=O)C2CC(=O)N(CCN(C)C)C2)c1 (stereo unspecified),Percent Effect,"30.3 µM, […]",7.855%
CN(C)c1nccc(C2CCCCN2Cc2cnn3cccnc23)n1 (stereo unspecified),Percent Effect,"30.3 µM, […]",15.49%
CNc1nccc(C2CCCCN2Cc2cnn3cccnc23)n1 (stereo unspecified),Percent Effect,"30.3 µM, […]",53.78%
c1cnc2c(CN3CCCCC3c3ccncn3)cnn2c1 (stereo unspecified),Percent Effect,"30.3 µM, […]",9.705%
Cc1csc2c(=O)n(CCN3CCC(c4ccccc4)CC3)cnc12,Percent Effect,"30.3 µM, […]",-32.46%
Cc1nccn1CCCN1CCCC(c2nccn2CC2CCC2)C1 (stereo unspecified),Percent Effect,"30.3 µM, […]",28.26%
Cc1nccn1CCCN1CCCC(c2nccn2C)C1 (stereo unspecified),Percent Effect,"30.3 µM, […]",28.64%
Cc1nccn1CCCN1CCCC(c2ccccc2)C1 (stereo unspecified),Percent Effect,"30.3 µM, […]",72.11%
Cc1cnn(CCNCc2c(C)nn(-c3ccccc3)c2C)c1,Percent Effect,"30.3 µM, […]",-2.378%
CC(C)c1nc(C(=O)N2C[C@H](C(C)C)[C@@H](N)C2)cs1,Percent Effect,"30.3 µM, […]",39.61%
COCCn1nc(C(=O)N2CCN(C)CC2C)ccc1=O (stereo unspecified),Percent Effect,"30.3 µM, […]",4.243%
CCCc1nnsc1C(=O)NCC1CCN(c2ccccn2)CC1,Percent Effect,"30 µM, 30.03 µM",33.4%
Cc1nnsc1C(=O)NCC1CCN(c2ccccn2)CC1,Percent Effect,"30.3 µM, […]",51.71%
CCCc1nnsc1C(=O)NCC1CCN(c2ncccn2)CC1,Percent Effect,"30.3 µM, […]",10.89%
COCC(C)NC(=O)c1cc(C)n(-c2cccc(OC)c2)c1C (stereo unspecified),Percent Effect,30 µM,9.783%
CCNc1cc2c(nn1)CCN(C(=O)c1ccsc1)C2,Percent Effect,30 µM,18.6%
COCc1ccc(CNC(=O)C2=NN(c3ccccc3)C(=O)CN2)cc1,Percent Effect,"30 µM, 30.03 µM",41.01%
N#Cc1ccc(CNC(=O)C2=NN(c3ccccc3)C(=O)CN2)cc1,Percent Effect,"30.3 µM, […]",17.15%
COc1ccc(C)cc1CNC(=O)C1=NN(c2ccccc2)C(=O)CN1,Percent Effect,"30.3 µM, […]",34.24%
COc1ccccc1CNC(=O)C1=NN(c2ccc(C)cc2)C(=O)CN1,Percent Effect,"30 µM, 30.03 µM",61.91%
COc1ncccc1CNC(=O)C1=NN(c2ccccc2)C(=O)CN1,Percent Effect,"30.3 µM, […]",-11.09%
COc1ccc(CNC(=O)C2=NN(c3ccc(C)cc3)C(=O)CN2)cc1,Percent Effect,"30.3 µM, […]",51.58%
CC(C)N1CCC(NC(=O)c2cn(-c3ccc(F)cc3)nn2)C1 (stereo unspecified),Percent Effect,"30.3 µM, […]",-11.91%
O=C(N1CCOCC1)N1CCc2ncnc(NC3CCC3)c2CC1.O=C(O)C(F)(F)F,Percent Effect,"30.3 µM, […]",14.85%
CCNC(=O)c1ccnc(N2CCCC(COc3ccccc3C)C2)c1 (stereo unspecified),Percent Effect,"30.3 µM, […]",33.05%
CSCC(C)(O)CNS(=O)(=O)c1cccc(Cl)c1 (stereo unspecified),Percent Effect,"30.3 µM, […]",18.54%
COCC1c2c(cnn2C)CCN1C(=O)c1cccn1C.O=C(O)C(F)(F)F (stereo unspecified),Percent Effect,"30.3 µM, […]",51.46%
O=C(O)C(F)(F)F.O=C(c1ccccc1)N1CCC[C@]2(C[C@@H](Oc3ncccc3F)CO2)C1,Percent Effect,"30.3 µM, […]",-17.71%
O=C1NCC(C(=O)N(Cc2cccc(Br)c2)C2CC2)N1 (stereo unspecified),Percent Effect,"30.3 µM, […]",-2.381%
CCCS(=O)(=O)CC(=O)N1CCN(CC2CC2)c2ccccc21,Percent Effect,"30.3 µM, […]",3.775%
CC(Cc1cccnc1)Nc1ncnc2cccc(F)c12 (stereo unspecified),Percent Effect,"30.3 µM, […]",5.204%
COC1COC2(CCN(C(=O)c3ccccc3F)CC2)C1 (stereo unspecified),Percent Effect,"30.3 µM, […]",35.35%
Nc1nnc(CCNC(=O)c2cccc(C3CCCNC3)c2)s1 (stereo unspecified),Percent Effect,"30.3 µM, […]",5.236%
Cc1cc(NCc2ccc(S(N)(=O)=O)cc2)nc(C)n1,Percent Effect,"30.3 µM, […]",22.51%
CC1(C)Cc2c(cnn2-c2ccccc2)C(NC2CCSCC2)C1 (stereo unspecified),Percent Effect,"30.3 µM, […]",17.91%
CCC(CNC(=O)NCc1cc[nH]n1)N1CCCC1 (stereo unspecified),Percent Effect,"30.3 µM, […]",10.3%
CC(=O)Nc1ccc(C(=O)N(C)Cc2cccc(F)c2)s1,Percent Effect,"30.3 µM, […]",-28.94%
CCn1nccc1CN(C)C(=O)Cn1cc2c(n1)c(C)nn2CC,Percent Effect,"30.3 µM, […]",72.98%
Cc1noc(C)c1CN(C)C(=O)CCn1c(=O)n(C)c2ccccc21,Percent Effect,"30.3 µM, […]",50.75%
CCOCC1CN(C(=O)Cc2ccsc2)Cc2ccnn2C1.O=C(O)C(F)(F)F (stereo unspecified),Percent Effect,"30.3 µM, […]",51.92%
c1cc2nc(C3CCNCC3)nn2cc1NC1CCC1,Percent Effect,"30.3 µM, […]",33.34%
O=C(c1nc(N2CCCC2)ncc1Cl)N1CCN(Cc2ccsc2)CC1,Percent Effect,"30.3 µM, […]",1.991%
O=C(O)C(F)(F)F.O=C([C@H]1CN(CCc2ccccc2)C[C@H]2OCC[C@@H]12)N1CCCO1,Percent Effect,"30 µM, 30.03 µM",22.49%
